The values that follow come from PubChem BioAssay.

In assay [1] the target is PEG-3 (UniProt Q6IN02). The experiment in a line: inhibition of PEG-3 promoter-driven reporter – cell-based, HeLa, luciferase, CREF/GAPDH counter-screen panel, dose response (AID 624167). The settings on record: CREF/GAPDH counter-screens; HeLa PEG-Prom luciferase reporter, overnight, run 1, dose range 1, at 100 µM (top of the series) unless noted. A general note: Counterscreens check selectivity or assay interference.

In assay [2] the target is PEG-3 (UniProt Q6IN02). The description is as above. The settings on record: CREF/GAPDH counter-screens; HeLa PEG-Prom luciferase reporter, overnight, run 2, dose range 1, at 100 µM (top of the series) unless noted.
In assay [3] the test system is Rat fibroblasts (CREF). The assay is described as above. The settings on record: CREF/GAPDH counter-screens; run 1, dose range 1, at 100 µM (top of the series).
The test system of assay [4] is Rat fibroblasts (CREF). Described as above. Particulars: CREF/GAPDH counter-screens; run 2, dose range 1, at 100 µM (top of the series).
The target in assay [5] is Tumor necrosis factor receptor superfamily member 10B (Homo sapiens) (UniProt O14763). Put plainly: viability loss of caspase-8 NB7 cells with TRAIL – with/without TRAIL, luminescence panel, confirmation (AID 651596). Particulars: NB7 neuroblastoma + caspase-8, TRAIL sensitization, NB7 Caspase-8, with TRAIL, mean of runs, at 10 µM, stronger effect = higher value.
Assay in assay [6]: as above
The settings on record: NB7 neuroblastoma + caspase-8, without TRAIL, NB7 Caspase-8, without TRAIL, mean of runs, at 10 µM.

For orientation: inhibition means the change of the read-out against control, counted positive when it falls.

Chain of Tumor necrosis factor receptor superfamily member 10B (Homo sapiens) (O14763 whole entry, looked up): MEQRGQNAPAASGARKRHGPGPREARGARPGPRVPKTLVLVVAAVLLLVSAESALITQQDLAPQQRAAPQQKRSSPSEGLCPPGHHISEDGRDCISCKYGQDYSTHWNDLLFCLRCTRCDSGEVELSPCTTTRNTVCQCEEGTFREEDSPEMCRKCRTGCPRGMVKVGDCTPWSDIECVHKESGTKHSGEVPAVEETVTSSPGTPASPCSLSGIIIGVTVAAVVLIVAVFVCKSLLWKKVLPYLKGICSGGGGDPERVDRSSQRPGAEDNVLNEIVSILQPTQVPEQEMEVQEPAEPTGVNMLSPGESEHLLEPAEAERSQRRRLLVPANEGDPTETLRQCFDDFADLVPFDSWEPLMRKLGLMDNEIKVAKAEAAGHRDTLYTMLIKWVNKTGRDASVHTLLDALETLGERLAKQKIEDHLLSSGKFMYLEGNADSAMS
Chain of PEG-3 (Q6IN02 whole entry, looked up): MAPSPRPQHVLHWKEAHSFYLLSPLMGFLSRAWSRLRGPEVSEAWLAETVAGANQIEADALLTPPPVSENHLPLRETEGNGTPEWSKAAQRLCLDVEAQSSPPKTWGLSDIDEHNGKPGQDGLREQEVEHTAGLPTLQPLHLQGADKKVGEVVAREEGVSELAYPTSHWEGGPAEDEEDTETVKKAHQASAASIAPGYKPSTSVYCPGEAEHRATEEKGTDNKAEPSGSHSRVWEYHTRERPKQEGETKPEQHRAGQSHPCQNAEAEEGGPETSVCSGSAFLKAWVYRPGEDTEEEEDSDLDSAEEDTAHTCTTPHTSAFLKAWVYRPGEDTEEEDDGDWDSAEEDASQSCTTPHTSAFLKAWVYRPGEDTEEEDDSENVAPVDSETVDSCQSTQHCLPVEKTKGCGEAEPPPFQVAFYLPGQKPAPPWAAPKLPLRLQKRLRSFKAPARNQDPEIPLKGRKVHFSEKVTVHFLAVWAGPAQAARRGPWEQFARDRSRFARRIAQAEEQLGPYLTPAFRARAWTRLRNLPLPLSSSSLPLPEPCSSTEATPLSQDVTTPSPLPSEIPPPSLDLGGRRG

On to `O=C(Cn1ncc(Cl)c(Cl)c1=O)N1CCc2ccccc21`, for which the inhibition in the assay with PEG-3 [1] amounted to 99.5%; with PEG-3 [2], 98.6%; with Rat fibroblasts (CREF) [3], 96.2%; with Rat fibroblasts (CREF) [4] it was 95.5%. Also, the activity was 99.5% in assay [5] and 99.6% in assay [6].

As for `Fc1ccc(-c2nnc(NC3=NCCCCC3)o2)cc1`, the inhibition with PEG-3 [1] came to 94.9%; with PEG-3 [2], 97.3%; in the assay with Rat fibroblasts (CREF) [3], 95.2%; in the assay with Rat fibroblasts (CREF) [4], 94%. Further, the activity is 76% in assay [5] and 77.7% in assay [6].

In the case of `COc1ccc(OCc2cccc(C(=O)O)c2)cc1`, the inhibition with PEG-3 [1] worked out at 98.7%; with PEG-3 [2], 102%; in the assay with Rat fibroblasts (CREF) [3], 90.9%; with Rat fibroblasts (CREF) [4] it was 89.6%. Further, the activity in assay [5] came out at 62.9%; in assay [6], 55.2%.

With `Cc1cc(C(=O)CN2C(=O)c3ccccc3S2(=O)=O)c(C)n1CC1CCCO1` (stereo unspecified), the inhibition with PEG-3 [1] turned out to be 102%; in the assay with PEG-3 [2], 99.2%; with Rat fibroblasts (CREF) [3], 99.2%; in the assay on Rat fibroblasts (CREF) [4] it was 89.4%. Moreover, the values for the activity in assay [5] and in assay [6] were 87.9% and 89%, respectively.

Consider `COc1cc(SC)ccc1C(=O)Nc1nc2ccccc2[nH]1`, for which the inhibition with PEG-3 [1] worked out at 99.2%; in the assay with PEG-3 [2], 101%; in the assay with Rat fibroblasts (CREF) [3] it was 96.9%; in the assay with Rat fibroblasts (CREF) [4], 97.9%. In addition, the activity in assay [5] and in assay [6] was 99% in each case.

Consider `Cc1ccc2nc(NC(=O)c3ccccn3)sc2c1`, for which the inhibition with PEG-3 [1] amounted to 99.4%; with PEG-3 [2] it was 98.6%; with Rat fibroblasts (CREF) [3] it was 94.5%; in the assay with Rat fibroblasts (CREF) [4], 95.5%. The activity in assay [5] was determined as 94%; in assay [6], 93.7%.

As for `C/C(=N\NC(=O)c1n[nH]c2c1CCC2)c1cccs1`, the inhibition with PEG-3 [1] came to 98.6%; in the assay with PEG-3 [2], 99.7%; in the assay on Rat fibroblasts (CREF) [3], 96.7%; in the assay on Rat fibroblasts (CREF) [4], 94.4%. Further, the activity in assay [5] worked out at 80.4%; in assay [6] it was 76.2%.

Turning to `NC(C(=O)O)C1ON=C(Cl)C1O` (stereo unspecified), the inhibition with PEG-3 [1] is 41.4%; with PEG-3 [2] it was 43.8%; with Rat fibroblasts (CREF) [3], -3.88%; in the assay on Rat fibroblasts (CREF) [4] it was 9.67%. The values for the activity in assay [5] and in assay [6] were 82.5% and 88.3%, respectively.

With `O=C(NCCc1ccccc1F)c1ccc2c(c1)OCCO2`, the inhibition in the assay with PEG-3 [1] is 98.5%; in the assay with PEG-3 [2], 102%; in the assay with Rat fibroblasts (CREF) [3] it was 100%; with Rat fibroblasts (CREF) [4], 99.8%. Besides, the activity in assay [5] was 90.4%; in assay [6], 91%.

Take `C=CCn1c(C)cc(C(=O)CN2C(=O)c3ccccc3S2(=O)=O)c1C`: the inhibition with PEG-3 [1] worked out at 94.5%; with PEG-3 [2], 96.6%; in the assay with Rat fibroblasts (CREF) [3], 99.2%; with Rat fibroblasts (CREF) [4], 96.4%. The activity is 88.8% in assay [5] and 91.4% in assay [6].

For the molecule `O=C(N/N=C/c1cccs1)c1n[nH]c2c1CCCC2`, the inhibition with PEG-3 [1] was found to be 99.5%; in the assay with PEG-3 [2] it was 94.8%; with Rat fibroblasts (CREF) [3], 96.4%; in the assay with Rat fibroblasts (CREF) [4] it was 96.8%. Besides, the activity amounted to 81% in assay [5] and 84.2% in assay [6].

For the molecule `Cc1ccccc1-c1nc(-c2ccccn2)no1`, the inhibition with PEG-3 [1] turned out to be 96.7%; in the assay with PEG-3 [2], 92%; in the assay with Rat fibroblasts (CREF) [3] it was 99.5%; in the assay with Rat fibroblasts (CREF) [4], 99.3%. Besides, the activity in assay [5] turned out to be 88.8%; in assay [6], 86.8%.

`O=C(CCl)Nc1ccccc1Sc1ccc(Cl)cc1`: the inhibition came to 102% in the assay with PEG-3 [1], 98.7% with PEG-3 [2], 99.4% with Rat fibroblasts (CREF) [3] and 100% with Rat fibroblasts (CREF) [4]. The activity in assay [5] worked out at 99.2%; in assay [6], 99.5%.

For `C(=NN1CCCCCC1)c1ccc2ccccc2n1`, the inhibition came out at 102% with PEG-3 [1], 101% in the assay with PEG-3 [2], 101% with Rat fibroblasts (CREF) [3] and 100% in the assay with Rat fibroblasts (CREF) [4]. In addition, the activity in assay [5] came out at 95.4%; in assay [6] it was 94.3%.

With `CS(=O)(=O)Nc1cccc(NC(=O)C2Cc3c(-c4ccccc4)ccnc3O2)c1` (stereo unspecified), the inhibition with PEG-3 [1] came out at 58.9%; with PEG-3 [2], 75.2%; in the assay with Rat fibroblasts (CREF) [3], 35.5%; in the assay on Rat fibroblasts (CREF) [4] it was 40%. The activity was found to be 57% in assay [5] and 69.3% in assay [6].

Take `COc1ccc(/C=C/c2nc3ccccc3n2C)cc1`: the inhibition with PEG-3 [1] was determined as 99.2%; with PEG-3 [2] it was 97.5%; in the assay with Rat fibroblasts (CREF) [3] it was 100%; with Rat fibroblasts (CREF) [4] it was 99.9%. For the same molecule, the values for the activity in assay [5] and in assay [6] were 97.2% and 97.1%, respectively.

Consider `CC1CCN(c2ccc(-c3cccc(NC(=O)C(F)(F)F)c3)nn2)CC1`, for which the inhibition in the assay with PEG-3 [1] was found to be 93.8%; in the assay with PEG-3 [2], 94.5%; in the assay with Rat fibroblasts (CREF) [3], 99.2%; with Rat fibroblasts (CREF) [4] it was 99.5%. In addition, the activity in assay [5] came out at 97.5%; in assay [6], 97.7%.

For `CC(=O)n1cc(N(C(=O)CCl)c2ccc(C)cc2)c2ccccc21`, the inhibition with PEG-3 [1] was determined as 102%; with PEG-3 [2], 99%; in the assay with Rat fibroblasts (CREF) [3], 99.7%; in the assay with Rat fibroblasts (CREF) [4], 95.3%. Moreover, the figures for the activity in assay [5] and in assay [6] were 99.6% and 99.7%, respectively.

As to `C(=Cc1cnc2ccccc2n1)c1ccc2c(c1)OCO2`, the inhibition with PEG-3 [1] came to 94.6%; with PEG-3 [2] it was 98.4%; with Rat fibroblasts (CREF) [3], 95.9%; in the assay on Rat fibroblasts (CREF) [4], 95.7%. For the same molecule, the values for the activity in assay [5] and in assay [6] were 92.9% and 92.6%, respectively.

In the case of `CN(C)CCCN(C(=O)c1ccc(S(=O)(=O)N2CCc3ccccc3C2)cc1)c1nc2ccc(F)cc2s1`, the inhibition in the assay with PEG-3 [1] stood at 102%; in the assay with PEG-3 [2], 98.9%; in the assay with Rat fibroblasts (CREF) [3], 99%; in the assay on Rat fibroblasts (CREF) [4], 98.9%. Also, the activity in assay [5] amounted to 48.5%; in assay [6] it was 17.1%.

Regarding `Cc1csc(NC(=O)c2ccc(N3CCCC3=O)cc2)n1`, the inhibition was determined as 88.6% in the assay with PEG-3 [1], 78.1% with PEG-3 [2], 88.8% with Rat fibroblasts (CREF) [3] and 90.4% with Rat fibroblasts (CREF) [4]. Also, the values for the activity in assay [5] and in assay [6] were 77.3% and 73.5%, respectively.

In the case of `O=C(Nc1ccccn1)c1cc2ccccc2o1`, the inhibition with PEG-3 [1] was found to be 82.3%; with PEG-3 [2], 96.6%; with Rat fibroblasts (CREF) [3], 99.4%; with Rat fibroblasts (CREF) [4], 98.8%. Moreover, the activity was found to be 90.3% in assay [5] and 89.6% in assay [6].

In the case of `COc1ccc(-c2nc(-c3ccccn3)no2)cc1`, the inhibition with PEG-3 [1] turned out to be 99.7%; with PEG-3 [2], 96.8%; with Rat fibroblasts (CREF) [3] it was 99.9%; with Rat fibroblasts (CREF) [4], 99.4%. For the same molecule, the activity in assay [5] is 96.7%; in assay [6] it was 95.7%.

In the case of `CCOC(=O)c1cnc(Nc2nc3ccccc3o2)nc1C`, the inhibition with PEG-3 [1] was 85.5%; with PEG-3 [2], 81.8%; in the assay with Rat fibroblasts (CREF) [3] it was 92%; with Rat fibroblasts (CREF) [4], 93%. Further, the activity in assay [5] was 92.1%; in assay [6], 91.1%.

As to `Cc1csc(NC(=O)c2cn3ccccc3n2)n1`, the inhibition was 99% with PEG-3 [1], 99.7% with PEG-3 [2], 99.8% with Rat fibroblasts (CREF) [3] and 99.8% in the assay with Rat fibroblasts (CREF) [4]. In addition, the activity in assay [5] is 89.6%; in assay [6] it was 89.8%.

Regarding `CN1CCN(c2ccc(-c3ccc4ccccc4n3)cc2)CC1`, the inhibition in the assay with PEG-3 [1] was determined as 99.5%; in the assay with PEG-3 [2], 101%; in the assay with Rat fibroblasts (CREF) [3], 98.1%; with Rat fibroblasts (CREF) [4] it was 98.6%. Also, the values for the activity in assay [5] and in assay [6] were 88.5% and 84.3%, respectively.

In the case of `Cc1ccc(C(=O)Nc2ncc([N+](=O)[O-])s2)cc1`, the inhibition with PEG-3 [1] is 91.3%; in the assay with PEG-3 [2] it was 96.1%; in the assay on Rat fibroblasts (CREF) [3], 85.9%; in the assay on Rat fibroblasts (CREF) [4] it was 88.8%. Moreover, the values for the activity in assay [5] and in assay [6] were 68% and 62.8%, respectively.

For `COCCn1c(C)cc(C(=O)COC(=O)c2cccc(O)c2)c1C`, the inhibition was found to be 89.5% in the assay with PEG-3 [1], 91.3% in the assay with PEG-3 [2], 98.3% in the assay with Rat fibroblasts (CREF) [3] and 97.1% in the assay on Rat fibroblasts (CREF) [4]. Further, the figures for the activity in assay [5] and in assay [6] were 86.2% and 87.7%, respectively.

Consider `c1cc2c(cc1C1=NNC(=NC3CC3)SC1)OCCO2`, for which the inhibition stood at 98.9% in the assay with PEG-3 [1], 99% with PEG-3 [2], 99.2% in the assay with Rat fibroblasts (CREF) [3] and 91.3% with Rat fibroblasts (CREF) [4]. Also, the activity in assay [5] is 93.3%; in assay [6] it was 90.9%.

With `COc1cccc(NC(=O)c2nc(S(C)(=O)=O)ncc2Cl)c1`, the inhibition with PEG-3 [1] came to 99.3%; in the assay with PEG-3 [2] it was 101%; in the assay with Rat fibroblasts (CREF) [3], 99.4%; with Rat fibroblasts (CREF) [4], 99.1%. Besides, the activity came to 13.1% in assay [5] and 19.6% in assay [6].

Take `CCOC(=O)Cc1csc(NC(=S)NC(=O)c2ccc(Cl)cc2)n1`: the inhibition came out at 77.7% with PEG-3 [1], 73.4% with PEG-3 [2], 88% with Rat fibroblasts (CREF) [3] and 86.8% in the assay on Rat fibroblasts (CREF) [4]. The activity is 65.1% in assay [5] and 63.8% in assay [6].
